# In the library only some 2.2% were active in any assay of this set; here they are far more common.
# LMP1 NFkB inh = Epstein-Barr LMP1 NF-kappaB reporter inhibition | AID 504558 | 350,000 tested, 0.69% active | LMP1-induced NF-kappaB luciferase reporter cells, luminescence | inhibition, % at 12.5 µM; in the data active = inhibition above about 41%; inconclusive = no clear call, values can overlap the other calls
# Shn3 inh set2 = reduces Shn3 3'UTR luciferase signal in osteoblasts | Clone20 osteoblast Shn3 3'UTR firefly luciferase, 24 h | inhibition, % at 12.5 µM | 360,000 tested, 0.52% active | AID 588674;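 active = mean inhibition of at least 75% with every replicate also reaching 75%; inconclusive = mean inhibition at least 75% but some replicate below; inactive = mean inhibition below 75%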
# MITF TRPM1 inh = reduces MITF-dependent TRPM1 promoter luciferase signal; 330,000 tested, 0.83% active; SK-MEL-5 TRPM1 promoter luciferase, 24 h; inhibition, % at 12.5 µM; AID 488899;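 active = mean inhibition across replicates of 60% or more, whatever share of single replicates reaches that level; inconclusive = some that reach 60%, reason not given; inactive = mean inhibition across replicates below 60%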
# PAX8 inh HTS = lowers PAX8-driven luciferase in RMG-I cells. 360,000 tested, 1.2% active. RMG-I TPO-luciferase reporter, SteadyGlo, 24 h. inhibition, % at 12.6 µM. AID 652154;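 active = mean replicate inhibition at least 60% with every replicate also reaching 60%; inconclusive = only one of the two criteria is met; inactive = mean below 60% and not all replicates reaching 60%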;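 note: luciferase light reporting Pax8 driven TPO promoter activity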
# EWS-Fli block = blocks EWS/Fli oncoprotein-driven transcription | A673 NR0B1-luciferase reporter, viability-normalised | inhibition, % at 12.6 µM | AID 651661 | 350,000 tested, 0.67% active;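 active = mean inhibition of at least 50% after viability correction, with every replicate also passing that limit; inconclusive = mean reaches 50% but only one of two replicates passes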;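 note: firefly luciferase signal divided by Alamar Blue viability fluorescence both relative to DMSO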
# LGR2 antag = blocks bursicon-induced cAMP signaling via Drosophila LGR2 | HEK293 LGR2, CRE-luciferase, bursicon-stimulated, 4 h | inhibition, % at 9.99 µM | 380,000 tested, 0.35% active | AID 720647;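 active = drop in luminescence signal, shown as inhibition above about 50% in the replicate tests, limit read from the data, passing the limit was not always enough; inconclusive = probably only some replicates passing the limit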;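 note: agonist challenge used bursicon conditioned medium at about half maximal strength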
# A number is an active result; n = inactive; u = inconclusive; x = no result given; ! = a repeat was not active.
SMILES,LMP1 NFkB inh,Shn3 inh set2,MITF TRPM1 inh,PAX8 inh HTS,EWS-Fli block,LGR2 antag
C[C@@H]1CN([C@H](C)CO)C(=O)c2cc(NS(=O)(=O)c3ccc(F)cc3)ccc2O[C@H]1CN(C)Cc1ccc(C(=O)O)cc1,x,x,x,x,n,n
CN(C)C(=O)c1ccc(-c2ccc(C3[C@@H]4CN(Cc5cccnc5)C[C@H]3N4)cc2)cc1 (some centres not stated),x,x,x,n,n,n
C[C@@H]1CN([C@H](C)CO)C(=O)Cc2cc(NC(=O)C3CC3)ccc2O[C@@H]1CN(C)Cc1ccc(-c2ccccc2)cc1,x,x,x,n,n,n
Cc1cc(C(=O)Nc2cccc3c2O[C@@H](CN(C)C(=O)Nc2ccc(C(F)(F)F)cc2)[C@H](C)CN([C@@H](C)CO)C3=O)n(C)n1,x,x,x,n,n,n
CN1C(=O)c2cc(NC(=O)C3CCOCC3)ccc2OC[C@H]2O[C@H](CC(=O)NCc3ccc4c(c3)OCO4)CC[C@H]21,x,x,x,n,n,n
C[C@H]1CCCCO[C@@H](CN(C)S(=O)(=O)c2ccccc2)[C@@H](C)CN([C@@H](C)CO)C(=O)c2cc(NC(=O)Nc3ccc(C(F)(F)F)cc3)ccc2O1,x,x,x,75.8,n,n
COCCNC(=O)C(=O)c1c(-c2ccccc2)[nH]c2ccccc12,n,n,n,n,n,n
O=C(Nc1ccc(N2CCOCC2)c(S(=O)(=O)Nc2ccccc2Cl)c1)c1ccc(F)cc1,n,n,n,n,n,u
CN1c2ccc(C3=CCCCC3)cc2[C@H]2[C@H](CCN2C(=O)C2CC2)[C@@H]1CO,x,x,x,100,n,x
CC(C)NC(=O)N(C)C[C@H]1OCCCC[C@@H](C)Oc2ccc(NS(=O)(=O)c3cccs3)cc2C(=O)N([C@H](C)CO)C[C@H]1C,x,x,x,n,n,n
Cc1cc2nnc(SCC(=O)NCc3cccs3)n2c2ccccc12,n,n,n,x,x,x
Cc1ccccc1N1CCN(c2ncnc3scc(-c4cccs4)c23)CC1,n,n,n,n,x,n
CCN(C(=O)c1cccc(NC(=O)c2ccccc2)c1)C1CCCCC1,51,n,n,n,n,n
CNC(=O)C[C@H]1CC[C@H]2[C@@H](COc3ccc(NC(=O)c4ccccc4OC)cc3C(=O)N2C)O1,x,x,x,n,n,n
C[C@H](CO)N1C[C@H](C)[C@H](CN(C)S(=O)(=O)c2ccc(F)cc2)Oc2c(NC(=O)C3CCOCC3)cccc2C1=O,x,x,x,n,n,n
CC(C)(O)C#Cc1ccc([C@@H]2C[C@H]3CN(c4ccccc4)C(=O)[C@]34CCCN24)s1,54.3,95.2,n,u,n,n
CCC1(OC(=O)CN(C)C)C(=O)OCc2c1cc1n(c2=O)Cc2cc3c(N)cccc3nc2-1 (configuration not stated),76,n,67,x,x,x
COc1ccc(S(=O)(=O)Nc2ccc3c(c2)C(=O)N([C@H](C)CO)C[C@@H](C)[C@H](CN(C)S(=O)(=O)c2ccc(C)cc2)OCCCC[C@@H](C)O3)cc1,x,x,x,67,n,n
Cc1ccc(C(=O)Nc2ccc3ncccc3c2)cc1,45.2,n,n,n,65.6,74.1
CN(C)S(=O)(=O)c1cccc(N=C2NN=C(c3ccccc3)CS2)c1,x,x,x,73,n,n
O=C1N(c2ccccc2)C[C@@H]2C[C@@H](c3cccs3)N3CCC[C@@]123,n,n,n,75.3,n,u
CN1C(=O)/C(=C/c2cn(CC(=O)NCc3ccco3)c3ccccc23)NC1=S,x,x,x,n,n,n
Cc1ccccc1-n1nnnc1Sc1nnnn1-c1ccccc1,55,n,78,x,x,x
CCCNC(=O)N1C[C@H](C)[C@@H](OC)CN(C)C(=O)c2cc(NC(=O)C3CCC3)ccc2OC[C@@H]1C,x,x,x,x,n,n
COc1cc(CNCCc2c[nH]c3ccccc23)ccc1OCc1ccccc1F,n,n,n,x,n,n
SMILES,LMP1 NFkB inh,Shn3 inh set2,MITF TRPM1 inh,PAX8 inh HTS,EWS-Fli block,LGR2 antag
C[C@@H]1CCCCO[C@@H](CN(C)S(=O)(=O)c2cn(C)cn2)[C@@H](C)CN([C@@H](C)CO)C(=O)c2cc(NC(=O)Nc3ccc4c(c3)OCO4)ccc2O1,x,x,x,x,n,n
O=C(C=Cc1ccccc1)c1c[nH]c2ccccc2c1=O,n,n,n,86,n,n
Fc1ccc(-n2nnc(-c3cnc4ccccc4c3)n2)cc1,u,n,n,n,n,79.3
COc1ccc(OCc2cccc(C(=O)Nn3cc([N+](=O)[O-])cn3)c2)cc1,83,n,n,93,x,99
CC(C)CC#Cc1ccc([C@@H]2[C@H]3CN(C(=O)Nc4ccccc4)CCCCN3[C@H]2CO)cc1,x,x,x,74,n,n
O=C(Nc1cccc(C(=O)NC2CCCCC2)c1)c1ccccc1,n,n,n,n,n,n
COc1ccc(S(=O)(=O)N(C)C[C@H]2OCCCC[C@@H](C)Oc3ccc(NC(=O)C4CCCCC4)cc3C(=O)N([C@@H](C)CO)C[C@H]2C)cc1,x,x,x,n,n,n
COc1ccc(/C=N/Nc2cc(C)nc3ccccc23)cc1,n,n,78.0,n,n,n
Cc1cccc(N2CCN(C(=O)Cn3nc(Cc4ccncc4)c4ccccc4c3=O)CC2)c1C,91,n,n,n,n,n
COc1ccc(NC(=O)N2CC(=O)N3[C@@H](CO)[C@@H](c4ccc(/C=C/c5ccccc5)cc4)[C@@H]3C2)cc1,x,x,x,89,n,x
COC1(OC)C=CC(=O)C=C1NC(=O)c1ccccc1OC(C)=O,n,n,n,69,55,n
COC(=O)c1ccc2nc(Nc3nc4ccc(F)cc4s3)sc2c1,n,n,84,80,77,x
CCOC(=O)c1cc(C(C)C)sc1NC(=O)COC(=O)CCS(=O)(=O)c1ccccc1,n,n,n,n,n,x
O=C1CN(S(=O)(=O)Cc2ccccc2)C[C@@H]2[C@H](c3ccc(C#Cc4ccc(F)cc4)cc3)[C@H](CO)N12,x,x,x,80,n,n
COc1ccc(/C=N/NS(=O)(=O)c2ccc(C)cc2)cc1OC(=O)c1ccccc1,n,n,n,x,x,x
CCOc1ccc2nc(NC(=O)CSCC(=O)Nc3cc(C)on3)sc2c1,n,n,n,n,59.6,n
CC(=O)c1c(C)oc2c1C(=O)c1ccccc1C2=O,n,n,78.6,n,x,n
N#Cc1ccc(-c2ccc([C@H]3[C@H](CO)N4CCCCN(S(=O)(=O)c5ccccc5)C[C@@H]34)cc2)cc1,x,x,x,n,n,n
